The results in this text go back to PubChem BioAssay (NCI).

Test systems include SK-MEL-2 melanoma; EKVX NSCLC; SN12C renal; UO-31 renal; TK-10 renal; ACHN renal; CAKI-1 renal; A498 renal; MOLT-4 leukemia; SR leukemia; RPMI-8226 leukemia; OVCAR-8 ovarian; OVCAR-5 ovarian; OVCAR-4 ovarian; SK-OV-3 ovarian; IGROV1 ovarian; OVCAR-3 ovarian; HS 578T breast; NCI/ADR-RES ovarian; CCRF-CEM leukemia.
What all share (assay): NCI-60 one-dose screen, 48 h (100 = growth as untreated, 0 = no growth, -100 = all killed)
Conditions in all cases: 10 µM unless noted

Compounds without any hit were thinned out: in the full panel of roughly 83,000, 20% have a hit.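 Percent growth is the endpoint: 0 to 100 indicates growth inhibition (40 means 60% inhibition), 0 means no net growth, and negative values indicate cell death.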 A number with no mark means an inactive call. Calls of active or inactive are those of the source. Rule for the calls: active = growth percent below 10; inactive = the rest.

Turning to `O=S(=O)(Nc1ccc2ccccc2c1)N1CCCCC1`, the growth in the assay with SK-MEL-2 melanoma is 8.41% (active); in the assay on EKVX NSCLC, 81%; in the assay with SN12C renal it was 81.9%; in the assay on UO-31 renal, 25%; in the assay on TK-10 renal, 86.8%; in the assay with ACHN renal, 63.7%. The growth in the assay with CAKI-1 renal was 44%; in the assay with A498 renal it was 27%; in the assay with MOLT-4 leukemia it was 64.5%; in the assay on SR leukemia, 38.1%; with RPMI-8226 leukemia, 82.4%; in the assay on OVCAR-8 ovarian, 68.2%. The growth is 79.1% in the assay with OVCAR-5 ovarian; 85.1% with OVCAR-4 ovarian; 52% with SK-OV-3 ovarian; 36.3% in the assay on IGROV1 ovarian; 53.2% in the assay with OVCAR-3 ovarian; 47.5% in the assay on HS 578T breast. The growth with NCI/ADR-RES ovarian is 6.41% (active).

Regarding `COc1ccccc1/C=C/C(=O)CCC(=O)O`, the growth in the assay on SK-MEL-2 melanoma is 102%; in the assay with EKVX NSCLC, 105%; in the assay on SN12C renal, 100%; in the assay with UO-31 renal, 85.2%; in the assay on TK-10 renal it was 110%; with ACHN renal, 101%. Further, the growth with CAKI-1 renal was 99%; in the assay with A498 renal, 130%; in the assay with CCRF-CEM leukemia, 96.3%; in the assay with SR leukemia it was 89.1%; in the assay on RPMI-8226 leukemia, 98.8%; in the assay on OVCAR-8 ovarian, 105%. Also, the growth is 104% with OVCAR-5 ovarian; 104% in the assay with OVCAR-4 ovarian; 98.5% in the assay with SK-OV-3 ovarian; 107% in the assay on OVCAR-3 ovarian; 96% in the assay on HS 578T breast; 107% in the assay on NCI/ADR-RES ovarian.

As for `CCCCCCCC/C=C\CCCCCCCC(=O)OCCCCCC`, the growth in the assay on SK-MEL-2 melanoma was 123%; in the assay on EKVX NSCLC it was 84.9%; with SN12C renal, 111%; in the assay on UO-31 renal, 91.8%; with TK-10 renal, 112%; with ACHN renal it was 107%. In addition, the growth is 96% in the assay on CAKI-1 renal; 70.5% in the assay with A498 renal; 98.8% with CCRF-CEM leukemia; 105% with SR leukemia; 104% with RPMI-8226 leukemia; 100% in the assay with OVCAR-8 ovarian. In addition, the growth in the assay on OVCAR-5 ovarian was 117%; in the assay on OVCAR-4 ovarian, 113%; in the assay with SK-OV-3 ovarian, 99.3%; in the assay with IGROV1 ovarian it was 108%; in the assay on HS 578T breast, 105%.

Take `CC(C)(C)c1ccc(C(=O)Nc2sc3cc(O)ccc3c2C(N)=O)cc1`: the growth is 114% in the assay with SK-MEL-2 melanoma; 94.6% in the assay with EKVX NSCLC; 78% in the assay on SN12C renal; 65.6% with UO-31 renal; 133% with TK-10 renal; 74.1% in the assay on ACHN renal. The growth with CAKI-1 renal was 77.3%; with A498 renal, 107%; in the assay on CCRF-CEM leukemia, 50%; with SR leukemia it was 33.7%; in the assay with RPMI-8226 leukemia, 5.05% (active); in the assay on OVCAR-8 ovarian, 81.2%. The growth with OVCAR-4 ovarian is 72.1%; in the assay with SK-OV-3 ovarian, 115%; in the assay on IGROV1 ovarian, 57.9%; in the assay on OVCAR-3 ovarian it was 90.8%; in the assay on HS 578T breast it was 96.1%; in the assay on NCI/ADR-RES ovarian it was 71.7%.

Take `CCCCCCCCCCCCCCCC1=NCCN1`: the growth was 96% in the assay with SK-MEL-2 melanoma; 85.2% in the assay with EKVX NSCLC; -51.6% (active) in the assay with SN12C renal; 64.5% in the assay with UO-31 renal; 102% in the assay on TK-10 renal; 71.2% with ACHN renal. Moreover, the growth in the assay with CAKI-1 renal was 81.3%; with A498 renal it was 65.5%; in the assay on MOLT-4 leukemia, -27.3% (active); in the assay with SR leukemia it was -44.9% (active); with RPMI-8226 leukemia it was 40.8%; in the assay on OVCAR-8 ovarian, 84.5%. In addition, the growth was 78% with OVCAR-4 ovarian; 99.2% in the assay on SK-OV-3 ovarian; 42.3% with IGROV1 ovarian; 77% in the assay on OVCAR-3 ovarian; 84.4% in the assay on HS 578T breast; 75.4% with NCI/ADR-RES ovarian.

Turning to `CCCCCCCCCCCC1=NC(C)(C)CN1C(C)C`, the growth in the assay on SK-MEL-2 melanoma was 60.9%; in the assay with EKVX NSCLC, 57.5%; in the assay with SN12C renal, 61%; with UO-31 renal, 38%; in the assay on TK-10 renal, 81.6%; with ACHN renal, 61.6%. Moreover, the growth with CAKI-1 renal is 46.6%; in the assay on A498 renal, 76.7%; with CCRF-CEM leukemia, 29.3%; in the assay on OVCAR-8 ovarian, 58.7%; with OVCAR-5 ovarian it was 74.6%; in the assay with OVCAR-4 ovarian it was 50.7%. Also, the growth is 75.9% in the assay on SK-OV-3 ovarian; 32.5% in the assay on IGROV1 ovarian; 48.3% in the assay with OVCAR-3 ovarian; 53.2% in the assay on HS 578T breast; 47.3% in the assay on NCI/ADR-RES ovarian.

Take `Clc1cc2nc(-c3ccccc3)c(-c3ccccc3)nc2cc1Cl`: the growth is 87.9% in the assay on SK-MEL-2 melanoma; 82.6% with EKVX NSCLC; 90.4% with SN12C renal; 55.7% with UO-31 renal; 123% in the assay with TK-10 renal; 93.7% with ACHN renal. The growth in the assay with CAKI-1 renal was 89.4%; with A498 renal, 82%; in the assay with CCRF-CEM leukemia, 88.2%; in the assay on OVCAR-8 ovarian it was 112%; with OVCAR-5 ovarian, 98.6%; in the assay with OVCAR-4 ovarian it was 86.9%. The growth in the assay with SK-OV-3 ovarian was 89.3%; in the assay on IGROV1 ovarian, 65.6%; with OVCAR-3 ovarian, 92.1%; in the assay with HS 578T breast, 93.7%; in the assay with NCI/ADR-RES ovarian, 98.5%.

`Cc1[nH]c2ccccc2c1C1=CC(=O)C=CC1=O`: the growth with SK-MEL-2 melanoma is 93.7%; in the assay with EKVX NSCLC it was 107%; with SN12C renal it was 90.8%; in the assay on UO-31 renal, 59.5%; in the assay with TK-10 renal, 92.2%; in the assay on ACHN renal, 58.7%. Besides, the growth was 96.8% with CAKI-1 renal; 121% in the assay on A498 renal; 28.4% in the assay on CCRF-CEM leukemia; 12.2% with SR leukemia; 89.3% in the assay with OVCAR-8 ovarian; 103% in the assay with OVCAR-5 ovarian. In addition, the growth was 85.6% in the assay on OVCAR-4 ovarian; 120% in the assay on SK-OV-3 ovarian; 79.6% with IGROV1 ovarian; 36.7% in the assay with OVCAR-3 ovarian; 99.7% with HS 578T breast; 77% in the assay with NCI/ADR-RES ovarian.
